TDP1 cell CPT: DT40-hTDP1 cell growth loss with CPT. chicken DT40 Tdp1-/-;hTDP1 cells + 20 nM CPT, ATP luminescence, 48 h. hit rate 12% among 420,000. AID 686979. Potency, µM (top dose mostly 46.2 µM), without a hit: at the top dose activity change, negative = growth inhibition, hits mostly inhibitors; further: potency means the concentration at half of the fitted maximal effect; nearly all actives have a fitted effect of over 55% in size
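Chicken DT40 Tdp1-/- cells stably complemented with human TDP1 were seeded at 400 cells/well in medium containing 20 nM camptothecin, exposed to pin-transferred compounds, and grown at 37 °C for at least 48 hr. Viability was read as ATP luminescence.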
HT1080 IDH1KD tx: kills HT-1080 cells with IDH1 knockdown | HT-1080 IDH1 knockdown viability, ATP luminescence, 48 h | Potency, µM (doses to about 46.1 µM), without a hit: at the highest dose activity, negative = toxicity, usual class: cytotoxic | hit rate 2% among 360,000;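 further: potency means the concentration at half of the fitted maximal effect; 0% = DMSO wells and -100% = cell-free medium wells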
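Assay cells: HT-1080 with IDH1 knockdown, 750 per well, RPMI/5% FBS. Exposure: 48 h at 37 °C following 2 h pre-incubation. Read: CellTiter-Glo luminescence; fitted concentration-response, curve class assigned.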
DT40 TDP1 no CPT: qHTS for Inhibitors of human tyrosyl-DNA phosphodiesterase 1 (TDP1): qHTS in cells in absence of CPT; Potency, µM (highest dose often 46.2 µM), for the others: at the top dose activity change, negative = growth inhibition, actives largely listed as inhibitors; hit rate 15% among 420,000; DT40 Tdp1-/- hTDP1 cells, no CPT, ATP luminescence, 48 h; further: potency means the concentration at half of the fitted maximal effect; nearly all actives have a fitted effect of over 55% in size
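Growth of hTDP1-complemented DT40 Tdp1-knockout cells is measured by ATP luminescence after at least 48 hr compound exposure at 37 °C, with DMSO substituting for the 20 nM CPT used in the parallel screen.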
IL1B secr inh: inflammasome signaling inhibition, IL-1 beta readout; activity change, % at 57.5 µM; hit rate 4.7% among 360,000; THP-1 LPS/ATP IL-1B secretion, AlphaLISA, 16 h; hits give low values; in the data active means activity change below about -50%; inconclusive means mostly about -30% to -49%
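Secreted IL-1B measured by AlphaLISA bead assay after 16 h compound exposure of THP-1 cells; compounds (final up to 57.5 uM) added 1 h before LPS (250 ng/mL) and ATP (1.25 mM) stimulation; lower signal means less secretion.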
HT1080NT lethal: kills 2HG-producing HT-1080-NT fibrosarcoma cells. HT-1080-NT fibrosarcoma viability, CellTiter-Glo ATP luminescence, 48 h. Potency, µM (top dose mostly 46.1 µM), for the others: top-dose activity, negative = less viability, most hits filed as cytotoxic. hit rate 1.6% among 360,000. AID 686970;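 further: NT is the 2HG producing partner of a matched IDH1 knockdown line; potency means the concentration at half of the fitted maximal effect; 0% = DMSO-treated cells and -100% = media-only wells without cells; nearly all actives have a fitted effect of over 55% in size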
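HT-1080-NT fibrosarcoma cells (2HG-overproducing), 750 cells/well in RPMI with 5% FBS, dosed after 2 h and incubated 48 h at 37C. CellTiter-Glo luminescence normalized to DMSO and no-cell wells; concentration-response curves fitted and classed.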
Numbers without * were called inactive; ? = inconclusive; . = no result given; [ ] = remark or other dose. An excerpt weighted towards active compounds, which were near 19% of everything screened. Unless noted, the call rests on the fitted dose curve; in most records, active means well fitted curve in the direction sought with a large enough effect; inconclusive means small, poorly fitted or top-dose-only effect, or another doubt; inactive means no such curve, though single readings can be large; an effect the other way counts as inactive or inconclusive. Unless noted, on the % scale 0 is the no-effect control and ±100 the full control effect.

SMILES	TDP1 cell CPT	HT1080 IDH1KD tx	DT40 TDP1 no CPT	IL1B secr inh	HT1080NT lethal
Nc1ccc(-c2cnc[nH]2)cc1[N+](=O)[O-]	13%	-3%	-19%	-8	-4%
COc1ccc(/C=C/C(=O)Nc2sc3c(c2C(N)=O)CCCC3)cc1	5%	.	-17%	.	.
COc1ccc(NC(=O)C2CCCN(S(=O)(=O)c3ccc(Cl)cc3)C2)cc1OC (stereo not given)	-24%	-9%	-19%	9	-13%
Cc1cc(=O)n(CC(=O)NCCN2CCOCC2)c2c1c(C)nn2-c1ccccc1	-9%	-9%	12%	44	?
COc1cccc(N2CCN(CC(=O)Nc3ccccc3C(=O)NCc3ccccc3)CC2)c1	?	-4%	16µM*	-9	3%[9.24 µM]
Cc1ccccc1NC(=O)Cn1nnc(C(=O)NCc2cccs2)c1N	9.2µM*	.	6.5µM*	.	.
CC(=O)Nc1nc2ccccc2[nH]1	17%	-5%	-7%	0	1%
Cc1cccc(NC(=O)C(C)Sc2nc3nc(C)cc(C)n3n2)c1 (stereo not given)	-19%	14%	-26%	8	2%
CC(NC(=O)c1ccc(Br)cc1)c1ccc2c(c1)CCCC2 (stereo not given)	?	2%	?	?	5%
CSc1ccc(/C=C2\C=C(C(O)c3ccc(SC)cc3)c3ccccc32)cc1 (stereo not given)	10µM*	.	10µM*	.	.
Cc1nn2c(NCc3ccccn3)cc(C(C)(C)C)nc2c1-c1ccccc1	?	-1%	?	5	2%
COc1c(C)cc(Br)cc1C(=O)Nc1ccc(Cc2ccncc2)cc1	?	?	?	-79*	?
Cc1cc(C)c2c(c1)-c1c(ssc1=S)C(C)(C)N2C(=O)CN1C(=O)c2ccccc2C1=O	21µM*	-2%	?	-3	-2%
CCOC(=O)c1oc2ccc(S(=O)(=O)n3nc(-c4ccc(C)cc4)cc3N)cc2c1C	12µM*	10%	16µM*	8	22%
Cc1ccc(S(=O)(=O)N2CCN(CC(=O)N(CC(C)C)c3c(N)n(CC(C)C)c(=O)[nH]c3=O)CC2)c(C)c1	-10%	8%	-30%	2	14%
CCc1nc2ccccc2n2c(-c3ccccc3)c3c(=O)n(C)c(=O)n(C)c3c12	15µM*	.	21µM*	.	.
CC(C)Oc1ccc(S(=O)(=O)N2CCOCC2)cc1NC(=O)CC1CCCC1	?	-2%	?	-15	-2%
CC1CN(CCc2ccccc2)c2nc3c(c(=O)n(CC(N)=O)c(=O)n3C)n2C1 (stereo not given)	?	-2%	18%	17	9%
Cc1ccc(C)c(NC(=O)C2CCCN(c3ncnc4onc(C)c34)C2)c1 (stereo not given)	12µM*	.	10µM*	.	.
O=C(N/N=C/c1cc([N+](=O)[O-])ccc1Cl)c1cc(-c2ccccc2)nc2ccccc12	?	6%	?	34	10%
O=C(Nc1ccc(OC(F)F)cc1)Nc1cccc(C(F)(F)F)c1	3.7µM*	?	4.6µM*	-80*	?
O=C(CS(=O)(=O)c1ccccc1)Nc1ccc(Cl)cn1	7%	9%	-2%	8	27%
Cc1oc(C)c2c(=O)cc(-c3ccc4c(c3)OCO4)cc(OC(=O)c3ccccc3Cl)c12	23µM*	.	?	.	.
O=C(c1ccc(Cn2cc([N+](=O)[O-])cn2)o1)N1CCCCCC1	-4%	11%	9%	9	17%
OCC1OC(n2cnc3c(SCc4ccccc4)nc(F)nc32)C(O)C1O (stereo not given)	-26%	-4%	-13%	10	-10%
SMILES	TDP1 cell CPT	HT1080 IDH1KD tx	DT40 TDP1 no CPT	IL1B secr inh	HT1080NT lethal
O=C(CSCC(=O)N1CCOCC1)Nc1nc(-c2ccccc2)cs1	-5%	0%	-11%	26	0%
Cc1cccn2c(=O)c3cc(C(=O)NC4CCCC4)sc3nc12	?	-1%	?	-13	-14%
COCCn1c(=O)c(-c2cccs2)nc2cnc(Oc3ccccc3)nc21	?	.	-30%	.	.
Cc1ccc(NC(=O)Nc2ccc3c(c2)C(=O)OC3)cc1Cl	-7%	9%	-13%	-15	7%
Fc1cccc(CCN2CCNC[C@@H]2Cc2ccccc2)c1	?	-8%	?	-15	-4%
Cc1cc(C)cc(NC(=O)C(OC(=O)c2sccc2C)c2ccccc2)c1 (stereo not given)	-21%	9%	?	13	10%
CCOC(=O)c1[nH]c2ccc(OC)cc2c1N=CN(C)C	-5%	12%	-13%	-25	15%
CCCCNC(=O)O[C@H]1C[C@@H]2CCN3C(=O)CCC[C@H]([C@H]1CC)[C@H]23	-6%	?	-7%	3	6%
S=C(Nc1cccc(Cl)c1)Nc1cccc2cnccc12	16µM*	-13%	18µM*	?	-8%
COc1ccc(NC(=O)c2cc(S(=O)(=O)NCCC3=CCCCC3)ccc2F)cc1	26µM*	.	23µM*	.	.
CC(=O)Nc1nc(-c2ccc([N+](=O)[O-])cc2)cs1	?	-6%	?	-13	-13%
COc1ccc(Cc2nc(-c3ccc(NC(=O)c4cccnc4)cc3)no2)cc1	5.8µM*	?	6.5µM*	?	?
CCN1CCN(Cc2ccc(NC(=O)c3cc(NC(=O)c4cnn(-c5ccccc5)c4N)cc(OC)c3)cc2C(F)(F)F)CC1	21µM*	18µM*	21µM*	81	?
O=C(Nc1cccc(Cl)c1)Nc1ccc(Br)cc1F	21µM*	-28%	12µM*	-59*	-20%
CCOC(=O)[C@H]1[C@H]2COc3ccc(Br)cc3[C@H]2N2C(=O)CN(Cc3ccc(Cl)cc3)C(=O)[C@@]12C	?	-8%	23µM*	-52*	-7%
CCC(C)NC(=O)c1sc2nc(C)c(C(=O)Nc3ccc(Cl)cc3)c(-c3ccc(Br)cc3)c2c1N (stereo not given)	?	.	21µM*	.	.
CCOc1ccc(NC(=O)Cn2nc3c(cc2=O)CC(C)CC3)cc1 (stereo not given)	7%	.	-9%	.	.
O=S1(=O)N[C@@H](c2ccccc2)COc2cc(Br)ccc21	-16%	1%	?	-6	5%
CCC(C)c1ccccc1N1CC(C(=O)N(C)CC(=O)Nc2cccc(F)c2)CC1=O (stereo not given)	-22%	-6%	-2%	-61*	-4%
COC(=O)c1cn(CC(=O)N2CCCCCC2)c2ccccc12	-1%	1%	3%	-2	4%
CC(=O)c1c(C)[nH]c(C(=O)OCc2nnc(-c3ccc([N+](=O)[O-])cc3)o2)c1C	23µM*	?	15µM*	45	23µM*
Cc1cccc(N(C(=O)CNC(=O)c2ccco2)C(C(=O)NCC2CCCO2)c2ccccc2)c1 (stereo not given)	-3%	12%	-27%	-1	0%

Bioassay records deposited in PubChem BioAssay by National Center for Advancing Translational Sciences (NCATS).
